From ChEMBL document CHEMBL3988442, “University of Dundee, Small-Polar-MMV Screening Library” (2021)
Out of some 69,000 compounds screened, about 950 (1.4%) showed an effect of 50% or more. This is one part of a sample in which strong results are shown more often than they occur.

tested on: Mycobacterium tuberculosis; experiment: Cornell M. t heat shock assay; type: functional, organism-based; set-up: dose or concentration left out as unconfirmed; also: in the data most compounds retested in dose-response had high values

Row | SMILES | Percent Effect [%]
1 | CC(=O)N1N=C(c2ccccc2)OC1C(=O)NCCc1ccc(Cl)cc1 (stereo unspecified) | 7.805
2 | Cc1ccc(S(=O)(=O)c2ncccc2CN2CCOCC2)cc1 | -21.96
3 | CCC1COCCN1C(=O)NCc1nccn1Cc1ccccc1 (stereo unspecified) | -21.62
4 | Cc1nc(Nc2nccs2)cc(C2CCCN2C2CCOCC2)n1 (stereo unspecified) | -17.35
5 | O=c1[nH]c(-c2ccccn2)nc2c1CCN(S(=O)(=O)N1CCCC1)C2 | 87.3
6 | CC(C)(C)OC(=O)N1CC(=O)N(Cc2ccco2)CC(O)C1 (stereo unspecified) | 11.64
7 | CS(=O)(=O)N1CC(=O)N(CCCc2ccccc2)CC(O)C1 (stereo unspecified) | -9.009
8 | Cc1cnccc1-c1cnn(CCNC(=O)C(C)(C)C)c1C1CC1.Cl | -19.45
9 | CN(C)C(c1ccccn1)[C@H]1CC[C@H](CNC(=O)C2CCCC2)CC1 (stereo partly specified) | 5.9375
10 | CN(C)C(=O)CN1CCC2(CCN(CC3CC3)CC2)C1=O.O=C(O)C(F)(F)F | -28.35
11 | CCNC(=O)c1cn2cc(-c3ccccc3Cl)n(CC3CC3)c(=O)c2n1 | 99.63
12 | O=C(C1CCC1)N1C[C@@H]2CCN(c3cccnc3)C[C@@H]2C1.O=C(O)C(F)(F)F | -23.64
13 | Cc1cc(C(=O)N2CCN(C)CC2)nn1CC(=O)NCc1ccccn1.Cl | -24.19
14 | c1ncn(CC2CCCN2Cc2cn3ccsc3n2)n1 (stereo unspecified) | -23.29
15 | c1ccc(-c2nc(CN3CCc4c(ncn4C4CC4)C3)cs2)cc1 | 62.99
16 | CCOCC1CN(Cc2ccco2)Cc2nccn2C1.O=C(O)C(F)(F)F (stereo unspecified) | -9.1
17 | Cc1cccc(CNC(Cc2ccsc2)c2nc(C)c(C)s2)n1.Cl (stereo unspecified) | 106.6
18 | CC(=O)N1C[C@@H]2CC[C@H](C1)N(C(=O)CCc1n[nH]c3c1CCCC3)C2 | -1.596
19 | CC(=O)N1[C@H](CN(C)C)C[C@@H]2CN(C(=O)c3cccn3C)CC[C@@H]21.O=C(O)C(F)(F)F | -10.3
20 | Cc1nc(NC2CCCC2)cc(C2CCN2C(=O)c2ccccn2)n1 (stereo unspecified) | -9.873
21 | COCC(=O)N1CCN(CCn2cccn2)c2nc(C)ccc2C1.O=C(O)C(F)(F)F | -7.36
22 | CC(=O)N1C[C@@H]2CC[C@H](C1)N(S(=O)(=O)c1ccc(F)cc1Cl)C2 | 10.85

Row | SMILES | Percent Effect [%]
23 | CC(NC(=O)NCc1ccccc1)(C(=O)O)c1ccco1 (stereo unspecified) | -8.455
24 | Cn1cnc(S(=O)(=O)N2CCOCC2)c1Cl | -1.938
25 | Cc1nc(CN2C(=O)CCC23CCN(Cc2ccco2)CC3)cs1 | 5.099
26 | CN(Cc1nc(COc2ccccc2)no1)CC1Cc2ccccc2O1 (stereo unspecified) | 29.18
27 | CCN(CC)CCn1c(NC(=O)c2scnc2C)nc2ccccc21 | 46.93
28 | COCc1ncn2c1CN(C(=O)c1cccc3cccnc13)CC2.O=C(O)C(F)(F)F | -14.48
29 | O=C(Nc1cccnc1)[C@H]1C[C@@H]2CN(S(=O)(=O)C3CC3)C[C@H]1O2 | -11.95
30 | O=C(CN1CCOC(CNc2cccnn2)C1)NCc1ccccn1 (stereo unspecified) | -12.01
31 | CC(C)(C)c1cn2c(n1)C(CNCc1cnn3ccccc13)CCC2 (stereo unspecified) | 15.66
32 | Cl.Cl.c1ccc(COC[C@@H]2CCC[C@@]23CNCCO3)nc1 | 33.86
33 | Cc1cc(C)n(C2=NC(NCCC(C)C)c3c(sc4c3CCCC4)N2)n1 (stereo unspecified) | 11.87
34 | O=C(NCCN1CCOCC1)c1ccn(-c2ccc3ccccn23)n1.O=C(O)C(F)(F)F | -22.38
35 | COc1cccc2c(C)c(C(=O)N3CCNCC3C(N)=O)[nH]c12.Cl (stereo unspecified) | -6.521
36 | CN(C)[C@@H]1CN(C(=O)Cc2ccccc2)[C@@H]2CCCO[C@H]12.O=C(O)C(F)(F)F | -12.48
37 | CCOC(=O)N1CC(=O)N(CCc2ccccc2)CC(O)C1 (stereo unspecified) | 15.03
38 | COc1ccsc1C(=O)NCCNc1ccccc1 | -5.187
39 | CC(C)c1noc(CS(=O)(=O)CC(=O)NCC(F)(F)F)n1 | 45.89
40 | c1csc(C2(NCc3csc(C4CC4)n3)CCCC2)n1 | 66.7
41 | Cc1ccc(CN2CCC3(C2)C(=O)N(CC(C)C)c2ccccc23)s1 (stereo unspecified) | 104.8
42 | Cc1ccc(C(N)c2cccc(S(C)(=O)=O)c2)c(C)c1.Cl (stereo unspecified) | 1.87
43 | CCN(CC)Cc1cn2c(n1)CN(C(=O)c1cnccn1)CC2.O=C(O)C(F)(F)F | -4.073
44 | Cn1ncc2c1NC(=O)CC2c1ccccc1Cl (stereo unspecified) | -2.735

Row | SMILES | Percent Effect [%]
45 | O=C(N1CCCC1)N1CCOCC2(CCN(Cc3cccs3)C2)C1.O=C(O)C(F)(F)F (stereo unspecified) | -28.46
46 | Cc1nc(C)n(CC2CCCN(CC(=O)Nc3nncs3)C2)n1 (stereo unspecified) | 11.86
47 | COCC(=O)Nc1nn(Cc2ccc(F)cc2)cc1Cl | -26.17
48 | O=C(NCc1cccnc1)N1CCc2ncnc(NC3CC3)c2CC1.O=C(O)C(F)(F)F | -0.2594
49 | O=C(NCCn1ccnc1)c1cccc(Br)c1 | 24.48
50 | CCC1(CC)Cc2ccccc2-c2nc(NCCO)[nH]c(=O)c21 | -12.78
51 | Cn1nc(C(=O)N2CCOCC2)cc1C(=O)Nc1ccc(Cl)cc1Cl | 13.26
52 | CN(C)C(=O)C1(C)CN(Cc2cn(C)c3ccccc23)CCO1 (stereo unspecified) | 54.51
53 | Cc1nc(NC2CC2)c2c(n1)c(C)nn2C | -10.52
54 | O=C(NC1CC1)[C@@H]1C[C@@H]2CCN(Cc3ccoc3)C[C@@H]2O1.O=C(O)C(F)(F)F | 49.9
55 | Cc1csc2ncc(-c3ccnc(N4CCCC[C@@H]4CO)n3)c(=O)n12 | 73.7
56 | Cc1ccc(-c2nc(CNS(=O)(=O)N(C)C)[nH]c2-c2ccccn2)cc1 | 101.5
57 | CS(=O)(=O)CCC(=O)NC1(c2cccc(C(F)(F)F)c2)CCC1 | -20.78
58 | COc1cc(C(=O)Nc2nc(C)no2)cc(OC)c1Br | 104.3
59 | O=C(O)C(F)(F)F.O=C(O)C(F)(F)F.O=C(c1ccc(F)cc1)N1CCN2C[C@H](OCc3ccccn3)C[C@H]2C1 | 3.711
60 | COc1ccc(Cl)cc1CS(=O)(=O)Cc1nc(C)no1 | 62.62
61 | Cc1ccc(CNCc2nccn2C)c(OCC2CC2)c1 | 39.25
62 | COCC(=O)N1CCCCC1c1ccnc(Nc2cnccn2)n1 (stereo unspecified) | -6.25
63 | CN(C)C(=O)C1CCN(C2CCN(CC3CCC3)CC2)CC1.O=C(O)C(F)(F)F.O=C(O)C(F)(F)F | 5.992
64 | Cc1cc(CN2CCC(CNC(=O)Cc3ccc(F)cc3)C2)[nH]n1 (stereo unspecified) | -9.663
65 | O=C(NCCc1ccco1)Nc1cc(C(F)(F)F)c[nH]c1=O | 9.339
66 | COCCN1CC[C@@H]2OC[C@H](C(=O)NCc3cccs3)C[C@@H]2C1.O=C(O)C(F)(F)F | -7.487

Row | SMILES | Percent Effect [%]
67 | N#Cc1ccc(N2CCC3(CC2)CC(N2CCOCC2)CO3)cc1.O=C(O)C(F)(F)F (stereo unspecified) | 25.96
68 | O=C(O)C(F)(F)F.O=C(O)C(F)(F)F.c1cncc(N2CCOCC3(CCCN(Cc4cccs4)C3)C2)c1 (stereo unspecified) | -22.26
69 | CCCC(O)CN1CCC(=O)N(Cc2ccccc2)Cc2ccccc21 (stereo unspecified) | 5.738
70 | COc1ccc(-c2cc3cccn(CC(=O)N4CCOCC4)c-3n2)cc1 | -34.2
71 | FC1(F)CCN(Cc2cccnc2)CC12CCN(c1ccccc1)C2.O=C(O)C(F)(F)F.O=C(O)C(F)(F)F.O=C(O)C(F)(F)F (stereo unspecified) | 107.1
72 | Cc1nnc(CN(C)C2CCCN(Cc3noc(C4CC4)n3)C2)o1 (stereo unspecified) | -4.888
73 | O=C(c1ccccn1)N1CCCN(Cc2nnc(C3CC3)o2)CC1 | 27.04
74 | Cc1oncc1C(=O)NCc1cc(=O)n2c(n1)CN(C(C)C)CCC2.O=C(O)C(F)(F)F | -32.5
75 | COCc1ncn(Cc2nc(-c3ccc(OC)cc3F)oc2C)n1 | -9.071
76 | COCC(=O)N1C[C@@H](OCc2ccncc2)[C@@H]2OCCC[C@@H]21.O=C(O)C(F)(F)F | -15.14
77 | CCSCCn1cc(-c2nccs2)nn1 | 12.13
78 | CN(C)CCN(C)C(=O)Cn1cccc2cc(-c3ccc(F)cc3)nc1-2 | 93.82
79 | Cc1ccccc1-n1cc(-c2ccnc(N3CCCC(CN)C3)n2)cn1 (stereo unspecified) | 6.089
80 | COCCN1CCN(c2cccc(C)n2)Cc2ccc(C)nc21.O=C(O)C(F)(F)F.O=C(O)C(F)(F)F | 28.62
81 | Cc1cccc(CN2CCO[C@H]3[C@@H](OCc4ccncc4)CC[C@@H]32)n1.O=C(O)C(F)(F)F.O=C(O)C(F)(F)F.O=C(O)C(F)(F)F | -9.598
82 | Cc1noc(C)c1C(=O)N1Cc2ncn(C)c2C(COCC(C)C)C1.O=C(O)C(F)(F)F (stereo unspecified) | 10.61
83 | COc1ccc(CN2CCN(c3ncc(Cl)cn3)CC2)cc1 | -15.93
84 | CC(C)c1nnc2n1CCN(Cc1csc(-c3cnn(C)c3)n1)C2 | 2.86
85 | CCc1nc(C2CCCN2Cc2nccn2Cc2ccccc2)no1 (stereo unspecified) | 20.06
86 | CCc1cc(NC2CCN(S(C)(=O)=O)CC2)n2nc(C)c(C)c2n1 | 105.8
